Data taken from the supplement of paper PMC6555819.

Key:
Test in all cases: PBM binding z-score (relative to random genomic background probes); higher = stronger binding; sequences stand for … in GC…GCGATTGACAGCGTAGAATGAAGG
[1] = system: FXR:RXRa (NR concentration 270 nM, RXRa partner concentration 90 nM)
Outline: (§1)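 On custom Agilent 4×180K arrays, double-stranded probes with 34-nt variable regions carried direct-repeat seeds, single-nucleotide variants, half-site ablations or random human genomic background. Ligand-free nuclear receptor dimers were applied for 1 h, and binding was read with antibodies against each partner (one per run). Binding z-scores come from regression-normalized fluorescence, with the random background probes as reference.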

[2] = system: LXRa:RXRa (NR concentration 270 nM, RXRa partner concentration 90 nM)
Outline: as §1

[3] = system: LXRa homodimer (NR concentration 270 nM)
Outline: as §1

[4] = system: LXRb:RXRa (NR concentration 270 nM, RXRa partner concentration 90 nM)
Outline: as §1

[5] = system: LXRb homodimer (NR concentration 270 nM)
Outline: as §1

[6] = system: PPARa:RXRa (NR concentration 270 nM, RXRa partner concentration 90 nM)
Outline: as §1

[7] = system: PPARg:RXRa (NR concentration 180 nM, RXRa partner concentration 90 nM)
Outline: as §1

[8] = system: PPARg:RXRa 270nM:90nM, anti-RXR (NR concentration 270 nM, RXRa partner concentration 90 nM)
Outline: as §1

[9] = system: PPARg:RXRa 30nM:10nM, anti-RXR (NR concentration 30 nM, RXRa partner concentration 10 nM)
Outline: as §1

[10] = system: PPARg:RXRa 90nM:30nM, anti-RXR (NR concentration 90 nM, RXRa partner concentration 30 nM)
Outline: as §1

[11] = system: PPARg:RXRa DBDmut IVT, anti-RXR (DBD mutation: RXRa K156A/R161A, NR concentration 270 nM, RXRa partner concentration 90 nM)
Outline: as §1

[12] = system: PPARg:RXRa IVT, anti-PPARg (NR concentration 270 nM, RXRa partner concentration 90 nM)
Outline: as §1

[13] = system: PPARg DBDmut:RXRa IVT, anti-PPARg (DBD mutation: PPARg1 K132A/R137A, NR concentration 270 nM, RXRa partner concentration 90 nM)
Outline: as §1

[14] = system: PPARg DBDmut IVT, anti-PPARg (DBD mutation: PPARg1 K132A/R137A, NR concentration 270 nM)
Outline: as §1

[15] = system: PPARg homodimer (NR concentration 180 nM)
Outline: as §1

[16] = system: PXR:RXRa (NR concentration 270 nM, RXRa partner concentration 90 nM)
Outline: as §1

[17] = system: PXR homodimer (NR concentration 270 nM)
Outline: as §1

[18] = system: RARa:RXR (NR concentration 270 nM, RXRa partner concentration 90 nM)
Outline: as §1

[19] = system: RARa homodimer (NR concentration 270 nM)
Outline: as §1

[20] = system: RARb:RXRa (NR concentration 270 nM, RXRa partner concentration 90 nM)
Outline: as §1

Sequence | PBM binding z-score [1] | PBM binding z-score [2] | PBM binding z-score [3] | PBM binding z-score [4] | PBM binding z-score [5] | PBM binding z-score [6] | PBM binding z-score [7] | PBM binding z-score [8] | PBM binding z-score [9] | PBM binding z-score [10] | PBM binding z-score [11] | PBM binding z-score [12] | PBM binding z-score [13] | PBM binding z-score [14] | PBM binding z-score [15] | PBM binding z-score [16] | PBM binding z-score [17] | PBM binding z-score [18] | PBM binding z-score [19] | PBM binding z-score [20]
ATCGAAAGGTCGAGGTAAGTATAGAGAAAGGGAA | 3.98 | 3.46 | 0.361 | 2.66 | 0.336 | 4.29 | 2.72 | 3.32 | 1.2 | 2.24 | 0.0665 | 1.66 | 1.14 | 1.3 | 1.24 | 2.31 | 0.464 | 3.24 | 1.21 | 4.06
TCAGACAGGTAAAGGTAACTCAGGTACGCAGTCG | 1.07 | 3.02 | 0.16 | 1.79 | 0.229 | 1.48 | 1.11 | 2.56 | 4.03 | 3.14 | 2.37 | 0.745 | 0.618 | 0.192 | 0.82 | 0.892 | 0.37 | 1.35 | 0.782 | 0.904
CGATCTAGGTCATTGACAGGACAGTGAATAGTAA | 4.68 | 2.86 | 0.511 | 2.07 | 0.134 | 4.52 | 6.86 | 6.06 | 3.13 | 5.68 | 7.84 | 7.9 | 1.48 | 1.96 | 1.92 | 1.64 | 0.255 | 2.35 | 0.361 | 3.61
CAAATTAGGTCACCGGAAGGTCAAAGTCCGCATG | 6.61 | 6.31 | 5.39 | 5.47 | 1.82 | 6.44 | 9.14 | 7.56 | 5.87 | 7.39 | 8.26 | 8.72 | 5.54 | 4.55 | 7.17 | 6.18 | 1.78 | 7.5 | 2.54 | 5.54
CCTAGCAGGCCAATCTGGGTCTCTCAAGGCTTGA | -0.268 | -0.409 | -0.738 | -0.885 | -0.982 | 0.318 | -0.774 | -0.468 | -1.1 | -0.61 | 1.89 | 1.97 | -0.916 | -2.13 | -1.06 | -0.821 | -0.804 | -0.353 | -0.835 | 0.0483
AGAATGAAGTTAAGATCAGGGAAACAGAATACAT | -0.542 | -0.312 | -0.0829 | -0.14 | -0.44 | -0.111 | 0.991 | 0.0665 | 0.0605 | 0.34 | -0.915 | -0.265 | 0.14 | 0.809 | -0.657 | -0.19 | 0.0131 | -0.474 | 0.347 | -0.251
ATCGAAAGGTCGAGAGGTGAGTATACAGAAAGGC | 4.46 | 3.02 | -0.0292 | 2.63 | 0.274 | 4.33 | 3.42 | 3.44 | 1.69 | 2.47 | -0.201 | 1.82 | 0.777 | 0.861 | 2.03 | 2.69 | -0.031 | 3.73 | 0.105 | 3.88
TCATATAGGTAATACAGTTGAAAGTCGGCATCTA | 1.56 | 1.24 | 0.63 | 1.2 | 0.422 | 1.56 | 1.32 | 2.56 | 4.01 | 3.39 | 4.07 | 2.33 | 1.55 | 1.26 | 1.26 | 1.11 | 0.75 | 1.51 | 2.05 | 0.685
GCTAGTTGGTCATTAAAAGGTCACACACCGGTCG | 3.71 | 4.83 | 6.37 | 4.7 | 1.12 | 4.31 | 1.92 | 3.77 | 1.5 | 2.68 | 1.97 | 2.97 | -0.134 | 0.443 | 4.31 | 5.25 | 1.39 | 6.14 | 1.98 | 4.4
TCAGCCAGGTGAAGGTAACTCAGGTACGCAGTCG | 0.00852 | 1.19 | -0.431 | 0.138 | -1.48 | 0.696 | 0.4 | 1.32 | 2.09 | 1.5 | 1.65 | 1.33 | -0.394 | -0.849 | -0.828 | -0.0147 | -0.594 | 0.481 | -0.526 | 0.673
CCTTACGGGTTAAGGTTATAGCACGGGTGGTACG | 1.55 | 1.38 | -0.0602 | 1.09 | -0.11 | 2.09 | 1.12 | 1.61 | 0.309 | 1.09 | 0.0868 | 0.867 | -0.169 | -0.202 | 0.702 | 1.16 | 0.325 | 1.85 | 0.517 | 1.8
TAGCCTAGGTCATGGGCCACTATACCACGCGAAC | 4.16 | 3.63 | 0.886 | 2.81 | 0.0878 | 4.15 | 4.04 | 4.19 | 1.48 | 3.31 | 2.09 | 3.43 | 0.102 | -0.16 | 1.27 | 1.72 | -0.144 | 2.66 | -0.0929 | 3.8
GCATATAGGTAATACCAGGTGAAAGTCCGATTGT | 0.107 | 2.05 | 0.172 | 0.185 | -0.363 | 1.26 | 1.13 | 1.19 | 0.303 | 0.881 | 4.03 | 3.4 | 0.784 | 0.508 | 0.56 | 0.0811 | 0.268 | 1.47 | 0.331 | -0.00831
CGTCCAAGGTCAAAGGTCAGTGCAGAGATGACGG | 8.41 | 7.01 | 3.67 | 6.47 | 1.91 | 7.1 | 10.5 | 9.08 | 8.16 | 9.41 | 3.55 | 5.49 | 1.33 | 1.29 | 4.31 | 7.08 | 2.79 | 9.23 | 3.59 | 5.77
